Experimental findings from article PMC7862700, “An all-to-all approach to the identification of sequence-specific readers for epigenetic DNA modifications on cytosine” are described below.

What all share (experiment): DAPPL (digital affinity profiling via proximity ligation, sequencing); 10 mM Tris-HCl pH 7.5, 50 mM NaCl, 1 mM DTT, 4% glycerol, room temperature, 30 min; GST-TFs on glutathione beads, 16-mer random dsDNA library, 0.1% formaldehyde crosslink after washing; high values mean tight binding
One assay concerns the target T1, FEV (Homo sapiens, UniProt Q99581 1-238).
T1 sequence: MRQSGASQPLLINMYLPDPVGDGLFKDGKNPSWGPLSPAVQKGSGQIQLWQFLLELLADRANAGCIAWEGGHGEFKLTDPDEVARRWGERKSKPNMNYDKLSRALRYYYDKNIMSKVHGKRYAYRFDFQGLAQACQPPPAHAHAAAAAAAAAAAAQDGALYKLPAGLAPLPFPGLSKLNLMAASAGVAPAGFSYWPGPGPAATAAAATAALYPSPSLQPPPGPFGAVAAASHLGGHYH
To be noted: protein: recombinant; tags: N-terminal GST; dsDNA, one strand shown. In short, it runs like this:
(§1)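 Pools of DNA-barcoded human transcription factors, expressed in yeast as GST fusions on glutathione beads and combined with a tag-only sample, were incubated with 200 nmole of a 16-mer random double-stranded DNA library. Incubation took 30 min at room temperature in Tris/NaCl/DTT/glycerol buffer and was followed by washing, 0.1% formaldehyde crosslinking, proximity ligation (BsaI/T4 ligase, 1 h, 37 °C), PCR amplification and sequencing on an Illumina NextSeq500. Binding signal is the ratio of a hexamer's read frequency for a factor to its frequency for the tag-only sample.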

A further assay concerns the target ETV5 (Homo sapiens, UniProt P41161 1-510). To be noted: protein: recombinant; tags: N-terminal GST; dsDNA, one strand shown. Summed up: as §1
A further assay concerns the target HSF1 (Homo sapiens, UniProt Q00613 1-529). To be noted: protein: recombinant; tags: N-terminal GST; chain copies: 3; dsDNA, one strand shown. In short, it runs like this: as §1
A further assay concerns the target T2, SPIC (Homo sapiens, UniProt Q8N5J4 1-248).
T2 sequence: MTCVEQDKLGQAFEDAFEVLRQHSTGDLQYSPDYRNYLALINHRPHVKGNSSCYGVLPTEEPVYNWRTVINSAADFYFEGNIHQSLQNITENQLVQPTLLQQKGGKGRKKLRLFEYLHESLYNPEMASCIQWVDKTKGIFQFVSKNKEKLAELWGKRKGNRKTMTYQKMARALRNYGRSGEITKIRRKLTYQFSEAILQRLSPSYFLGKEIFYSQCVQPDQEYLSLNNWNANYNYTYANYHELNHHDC
To be noted: protein: recombinant; tags: N-terminal GST; dsDNA, one strand shown. Summed up:
as §1

The target in a further assay is ELF4 (Homo sapiens, UniProt Q99607 1-663). To be noted: protein: recombinant; tags: N-terminal GST; dsDNA, one strand shown. In short, it runs like this:
as §1

A further assay deals with T3, ELK4 (Homo sapiens, UniProt P28324-2 1-405).
T3 sequence: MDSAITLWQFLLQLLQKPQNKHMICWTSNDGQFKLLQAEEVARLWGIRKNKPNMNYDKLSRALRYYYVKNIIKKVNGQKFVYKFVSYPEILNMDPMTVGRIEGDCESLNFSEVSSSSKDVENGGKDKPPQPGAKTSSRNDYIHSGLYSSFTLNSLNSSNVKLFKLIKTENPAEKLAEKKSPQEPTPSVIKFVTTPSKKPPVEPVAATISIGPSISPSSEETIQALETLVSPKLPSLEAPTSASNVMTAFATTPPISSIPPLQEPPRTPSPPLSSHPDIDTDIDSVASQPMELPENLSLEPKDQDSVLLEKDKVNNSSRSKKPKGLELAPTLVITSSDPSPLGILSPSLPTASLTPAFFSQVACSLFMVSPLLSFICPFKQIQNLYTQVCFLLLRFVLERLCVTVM
To be noted: protein: recombinant; tags: N-terminal GST; dsDNA, one strand shown. Summed up:
as §1

A further assay has as its target T4, ETV2 (Homo sapiens, UniProt O00321 1-342).
T4 sequence: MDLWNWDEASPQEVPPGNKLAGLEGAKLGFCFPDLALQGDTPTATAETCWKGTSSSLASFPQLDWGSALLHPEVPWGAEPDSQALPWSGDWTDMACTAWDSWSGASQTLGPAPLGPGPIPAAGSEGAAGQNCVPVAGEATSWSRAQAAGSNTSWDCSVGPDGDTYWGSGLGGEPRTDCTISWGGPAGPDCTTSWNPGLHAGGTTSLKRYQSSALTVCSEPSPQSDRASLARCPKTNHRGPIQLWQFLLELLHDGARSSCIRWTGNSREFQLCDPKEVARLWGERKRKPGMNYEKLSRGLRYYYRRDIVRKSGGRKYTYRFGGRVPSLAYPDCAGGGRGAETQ
To be noted: protein: recombinant; tags: N-terminal GST; dsDNA, one strand shown. In short, it runs like this: as §1

A further assay has as its target T5, ELF3 (Homo sapiens, UniProt P78545 1-371).
T5 sequence: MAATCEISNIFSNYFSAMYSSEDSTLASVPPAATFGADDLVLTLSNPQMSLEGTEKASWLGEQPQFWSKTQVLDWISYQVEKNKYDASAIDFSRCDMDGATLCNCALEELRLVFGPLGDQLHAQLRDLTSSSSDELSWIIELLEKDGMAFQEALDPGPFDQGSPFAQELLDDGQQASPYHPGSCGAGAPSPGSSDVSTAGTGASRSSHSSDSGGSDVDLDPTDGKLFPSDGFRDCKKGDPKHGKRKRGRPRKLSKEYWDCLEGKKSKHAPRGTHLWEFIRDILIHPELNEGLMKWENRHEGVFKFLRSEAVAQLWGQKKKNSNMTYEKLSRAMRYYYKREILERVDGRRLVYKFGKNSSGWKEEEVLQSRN
Particulars: protein: recombinant; tags: N-terminal GST; dsDNA, one strand shown. Summed up: as §1

In the next assay the target is CRX (Homo sapiens, UniProt O43186 1-299). To be noted: protein: recombinant; tags: N-terminal GST; dsDNA, one strand shown. In short, it runs like this: as §1
Chain of CRX (O43186 whole entry): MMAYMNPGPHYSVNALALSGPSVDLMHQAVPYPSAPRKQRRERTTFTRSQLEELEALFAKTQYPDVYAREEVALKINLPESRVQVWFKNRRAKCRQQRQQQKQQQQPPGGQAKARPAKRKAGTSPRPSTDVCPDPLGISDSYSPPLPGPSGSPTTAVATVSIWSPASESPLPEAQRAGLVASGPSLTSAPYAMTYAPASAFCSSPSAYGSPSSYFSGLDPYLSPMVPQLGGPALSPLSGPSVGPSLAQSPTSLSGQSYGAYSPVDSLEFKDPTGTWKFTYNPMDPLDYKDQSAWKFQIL
The next assay deals with ETV1 (Homo sapiens, UniProt P50549 1-477). To be noted: protein: recombinant; tags: N-terminal GST; dsDNA, one strand shown. Summed up: as §1
Chain of ETV1 (P50549 whole entry): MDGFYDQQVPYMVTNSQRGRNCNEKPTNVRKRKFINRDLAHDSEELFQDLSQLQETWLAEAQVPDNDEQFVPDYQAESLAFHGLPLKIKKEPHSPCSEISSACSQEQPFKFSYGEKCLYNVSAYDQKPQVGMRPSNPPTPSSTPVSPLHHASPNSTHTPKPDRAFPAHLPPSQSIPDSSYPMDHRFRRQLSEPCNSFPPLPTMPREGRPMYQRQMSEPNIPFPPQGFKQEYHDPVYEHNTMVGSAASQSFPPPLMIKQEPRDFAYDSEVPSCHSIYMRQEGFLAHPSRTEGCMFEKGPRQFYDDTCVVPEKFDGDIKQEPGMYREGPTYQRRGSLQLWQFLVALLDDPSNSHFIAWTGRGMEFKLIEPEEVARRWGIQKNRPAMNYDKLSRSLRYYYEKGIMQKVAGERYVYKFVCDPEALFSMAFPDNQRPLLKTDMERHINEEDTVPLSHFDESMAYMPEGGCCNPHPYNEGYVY
In a further assay the target is T6, ERF (Homo sapiens, UniProt P50548 1-548).
T6 sequence: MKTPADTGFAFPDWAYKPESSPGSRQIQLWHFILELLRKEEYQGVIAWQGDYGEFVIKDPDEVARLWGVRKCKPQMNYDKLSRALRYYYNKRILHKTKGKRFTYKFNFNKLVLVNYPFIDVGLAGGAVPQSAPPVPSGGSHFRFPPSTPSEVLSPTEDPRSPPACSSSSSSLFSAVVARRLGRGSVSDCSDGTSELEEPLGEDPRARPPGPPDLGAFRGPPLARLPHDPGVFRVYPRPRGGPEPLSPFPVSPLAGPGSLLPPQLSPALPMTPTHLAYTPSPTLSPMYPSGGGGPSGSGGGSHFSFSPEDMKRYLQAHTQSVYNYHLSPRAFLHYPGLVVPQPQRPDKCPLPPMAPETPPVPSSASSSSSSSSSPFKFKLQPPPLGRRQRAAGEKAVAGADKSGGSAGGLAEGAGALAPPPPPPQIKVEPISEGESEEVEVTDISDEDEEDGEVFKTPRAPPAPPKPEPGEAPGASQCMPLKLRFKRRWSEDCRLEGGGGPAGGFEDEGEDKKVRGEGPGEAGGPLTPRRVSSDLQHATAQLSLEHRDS
Particulars: protein: recombinant; tags: N-terminal GST; dsDNA, one strand shown. Summed up:
as §1

The next assay deals with T7, ETV3L (Homo sapiens, UniProt Q6ZN32 1-361).
T7 sequence: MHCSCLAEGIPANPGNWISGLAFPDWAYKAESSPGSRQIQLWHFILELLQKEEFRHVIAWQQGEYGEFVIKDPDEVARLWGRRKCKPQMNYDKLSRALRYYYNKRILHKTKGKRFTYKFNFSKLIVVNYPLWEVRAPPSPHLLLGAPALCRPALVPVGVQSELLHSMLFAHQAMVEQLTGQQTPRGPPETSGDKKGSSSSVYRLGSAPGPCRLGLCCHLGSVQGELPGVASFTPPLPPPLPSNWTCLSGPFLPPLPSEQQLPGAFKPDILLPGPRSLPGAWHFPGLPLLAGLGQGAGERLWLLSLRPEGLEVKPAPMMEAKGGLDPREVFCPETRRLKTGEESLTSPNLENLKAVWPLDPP
Particulars: protein: recombinant; tags: N-terminal GST; dsDNA, one strand shown. In short, it runs like this: as §1

Another assay concerns the target T8, ETS2 (Homo sapiens, UniProt P15036 1-469).
T8 sequence: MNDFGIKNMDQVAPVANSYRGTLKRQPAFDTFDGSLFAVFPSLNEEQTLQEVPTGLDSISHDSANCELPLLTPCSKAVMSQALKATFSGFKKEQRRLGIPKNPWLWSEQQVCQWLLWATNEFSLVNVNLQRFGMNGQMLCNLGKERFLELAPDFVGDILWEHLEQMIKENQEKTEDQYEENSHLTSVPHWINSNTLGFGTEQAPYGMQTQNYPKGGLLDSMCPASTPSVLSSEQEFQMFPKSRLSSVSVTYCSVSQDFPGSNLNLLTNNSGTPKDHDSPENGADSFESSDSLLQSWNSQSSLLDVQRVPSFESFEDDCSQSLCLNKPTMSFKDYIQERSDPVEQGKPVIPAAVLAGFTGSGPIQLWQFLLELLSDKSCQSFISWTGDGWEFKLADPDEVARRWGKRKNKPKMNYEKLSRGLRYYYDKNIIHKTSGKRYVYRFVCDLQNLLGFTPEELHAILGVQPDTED
Particulars: protein: recombinant; tags: N-terminal GST; dsDNA, one strand shown. In short, it runs like this:
as §1

The target in the next assay is T9, SPDEF (Homo sapiens, UniProt O95238 1-335).
T9 sequence: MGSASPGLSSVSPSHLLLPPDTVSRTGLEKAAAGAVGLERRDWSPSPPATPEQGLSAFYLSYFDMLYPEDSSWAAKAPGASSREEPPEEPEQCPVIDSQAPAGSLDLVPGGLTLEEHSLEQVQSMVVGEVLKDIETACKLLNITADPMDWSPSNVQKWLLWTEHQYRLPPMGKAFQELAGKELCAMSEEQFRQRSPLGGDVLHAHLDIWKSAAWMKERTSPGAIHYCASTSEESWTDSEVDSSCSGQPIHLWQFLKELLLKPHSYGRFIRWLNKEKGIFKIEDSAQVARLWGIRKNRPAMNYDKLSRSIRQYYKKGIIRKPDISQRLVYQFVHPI
To be noted: protein: recombinant; tags: N-terminal GST; dsDNA, one strand shown. Summed up: as §1

For another assay, the target named is T10, ETV7 (Homo sapiens, UniProt Q9Y603 1-341).
T10 sequence: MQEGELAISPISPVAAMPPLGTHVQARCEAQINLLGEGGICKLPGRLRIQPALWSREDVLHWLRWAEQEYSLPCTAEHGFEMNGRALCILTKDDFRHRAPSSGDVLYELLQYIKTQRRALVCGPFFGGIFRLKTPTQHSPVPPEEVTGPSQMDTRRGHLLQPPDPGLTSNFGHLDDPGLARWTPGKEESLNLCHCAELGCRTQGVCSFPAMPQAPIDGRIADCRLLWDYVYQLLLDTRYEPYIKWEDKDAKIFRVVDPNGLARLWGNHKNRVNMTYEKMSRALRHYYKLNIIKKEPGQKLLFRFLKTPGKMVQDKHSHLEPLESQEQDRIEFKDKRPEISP
To be noted: protein: recombinant; tags: N-terminal GST; dsDNA, one strand shown. In short, it runs like this: as §1

The target of another assay is T11, ELF5 (Homo sapiens, UniProt Q9UKW6-2 1-255).
T11 sequence: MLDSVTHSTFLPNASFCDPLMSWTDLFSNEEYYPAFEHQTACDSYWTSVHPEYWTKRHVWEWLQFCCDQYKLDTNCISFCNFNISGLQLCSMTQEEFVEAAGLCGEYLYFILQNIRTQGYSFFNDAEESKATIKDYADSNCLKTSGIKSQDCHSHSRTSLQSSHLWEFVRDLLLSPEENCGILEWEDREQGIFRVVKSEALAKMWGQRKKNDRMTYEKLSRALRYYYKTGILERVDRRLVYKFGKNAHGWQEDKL
To be noted: protein: recombinant; tags: N-terminal GST; dsDNA, one strand shown. In short, it runs like this: as §1

Another assay concerns the target T12, ETV3 (Homo sapiens, UniProt P41162-2 1-143).
T12 sequence: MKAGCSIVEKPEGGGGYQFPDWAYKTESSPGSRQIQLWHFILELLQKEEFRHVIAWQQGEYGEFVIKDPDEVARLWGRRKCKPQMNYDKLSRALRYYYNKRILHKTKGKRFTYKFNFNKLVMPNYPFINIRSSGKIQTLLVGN
To be noted: protein: recombinant; tags: N-terminal GST; dsDNA, one strand shown. Summed up:
as §1

The target of another assay is ETV6 (Homo sapiens, UniProt P41212 1-452). Particulars: protein: recombinant; tags: N-terminal GST; dsDNA, one strand shown. Summed up:
as §1

Chain of ETV6 (P41212 whole entry): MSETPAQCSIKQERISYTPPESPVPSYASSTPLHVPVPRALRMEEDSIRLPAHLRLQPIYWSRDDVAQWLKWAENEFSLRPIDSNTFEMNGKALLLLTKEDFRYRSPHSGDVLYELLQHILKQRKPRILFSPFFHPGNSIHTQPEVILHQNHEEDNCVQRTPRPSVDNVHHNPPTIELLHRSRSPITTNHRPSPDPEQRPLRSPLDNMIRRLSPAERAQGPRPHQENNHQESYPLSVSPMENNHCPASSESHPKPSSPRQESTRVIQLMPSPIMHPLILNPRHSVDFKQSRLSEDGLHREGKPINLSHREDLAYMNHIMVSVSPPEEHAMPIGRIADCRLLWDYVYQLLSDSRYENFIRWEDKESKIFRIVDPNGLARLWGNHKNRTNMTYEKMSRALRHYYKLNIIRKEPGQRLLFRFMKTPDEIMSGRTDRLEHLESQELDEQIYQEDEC
Chain of ETV5 (P41161 whole entry): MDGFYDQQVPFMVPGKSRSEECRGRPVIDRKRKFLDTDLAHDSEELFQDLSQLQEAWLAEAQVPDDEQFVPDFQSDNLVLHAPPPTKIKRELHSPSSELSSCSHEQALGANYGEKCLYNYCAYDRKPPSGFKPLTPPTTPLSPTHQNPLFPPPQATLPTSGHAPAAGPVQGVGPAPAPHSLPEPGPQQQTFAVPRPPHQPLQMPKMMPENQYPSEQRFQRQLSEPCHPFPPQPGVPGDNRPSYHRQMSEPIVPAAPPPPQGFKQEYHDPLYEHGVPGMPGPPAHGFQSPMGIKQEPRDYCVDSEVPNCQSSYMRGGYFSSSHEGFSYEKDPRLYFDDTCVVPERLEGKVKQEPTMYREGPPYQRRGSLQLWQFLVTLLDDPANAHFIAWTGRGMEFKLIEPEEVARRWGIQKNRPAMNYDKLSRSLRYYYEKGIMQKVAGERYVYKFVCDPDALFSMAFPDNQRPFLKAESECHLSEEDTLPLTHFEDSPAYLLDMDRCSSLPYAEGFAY
Chain of ELF4 (Q99607 whole entry): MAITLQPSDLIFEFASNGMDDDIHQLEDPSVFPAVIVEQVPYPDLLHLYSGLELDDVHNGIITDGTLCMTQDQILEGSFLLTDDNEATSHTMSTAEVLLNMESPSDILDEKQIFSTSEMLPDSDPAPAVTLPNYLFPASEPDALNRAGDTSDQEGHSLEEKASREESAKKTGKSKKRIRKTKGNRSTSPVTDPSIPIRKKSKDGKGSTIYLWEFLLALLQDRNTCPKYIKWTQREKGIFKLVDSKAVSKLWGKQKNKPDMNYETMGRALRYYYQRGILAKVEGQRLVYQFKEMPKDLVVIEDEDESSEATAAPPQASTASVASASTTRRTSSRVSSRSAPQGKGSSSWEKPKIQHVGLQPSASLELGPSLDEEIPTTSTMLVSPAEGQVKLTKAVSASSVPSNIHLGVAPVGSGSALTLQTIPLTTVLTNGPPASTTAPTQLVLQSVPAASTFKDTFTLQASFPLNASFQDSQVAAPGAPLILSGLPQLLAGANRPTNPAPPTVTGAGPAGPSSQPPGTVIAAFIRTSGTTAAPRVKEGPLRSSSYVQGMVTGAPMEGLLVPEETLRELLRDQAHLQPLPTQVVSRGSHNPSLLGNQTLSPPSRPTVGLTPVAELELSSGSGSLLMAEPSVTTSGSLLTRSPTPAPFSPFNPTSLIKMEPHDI
Chain of HSF1 (Q00613 whole entry): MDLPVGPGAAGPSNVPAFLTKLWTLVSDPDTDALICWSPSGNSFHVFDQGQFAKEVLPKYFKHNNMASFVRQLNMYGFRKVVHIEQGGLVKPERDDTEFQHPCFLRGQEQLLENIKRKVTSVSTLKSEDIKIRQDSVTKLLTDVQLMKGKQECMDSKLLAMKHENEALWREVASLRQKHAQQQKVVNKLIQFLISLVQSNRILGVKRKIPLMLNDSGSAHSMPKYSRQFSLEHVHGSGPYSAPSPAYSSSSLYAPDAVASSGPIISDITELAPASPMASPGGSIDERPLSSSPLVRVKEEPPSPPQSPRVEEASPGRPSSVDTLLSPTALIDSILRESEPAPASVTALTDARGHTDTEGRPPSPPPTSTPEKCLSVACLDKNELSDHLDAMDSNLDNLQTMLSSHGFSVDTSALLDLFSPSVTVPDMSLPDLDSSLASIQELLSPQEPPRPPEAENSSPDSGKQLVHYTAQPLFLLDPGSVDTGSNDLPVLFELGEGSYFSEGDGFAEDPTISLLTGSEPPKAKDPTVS

Take TCCTCC: the binding signal was 1.55 fold enrichment (6-mer frequency, TF over GST control) with FEV; 1.59 fold enrichment (6-mer frequency, TF over GST control) in the assay with ETV5; 1.27 fold enrichment (6-mer frequency, TF over GST control) with HSF1; 1.57 fold enrichment (6-mer frequency, TF over GST control) in the assay with SPIC; 1.62 fold enrichment (6-mer frequency, TF over GST control) with ELF4; 1.48 fold enrichment (6-mer frequency, TF over GST control) with ELK4. Moreover, the binding signal with ETV2 was 1.86 fold enrichment (6-mer frequency, TF over GST control); with ELF3 it was 1.22 fold enrichment (6-mer frequency, TF over GST control); with CRX, 1.4 fold enrichment (6-mer frequency, TF over GST control); with ETV1, 1.53 fold enrichment (6-mer frequency, TF over GST control); with ERF, 1.46 fold enrichment (6-mer frequency, TF over GST control); with ETV3L, 1.55 fold enrichment (6-mer frequency, TF over GST control). The binding signal was 1.51 fold enrichment (6-mer frequency, TF over GST control) with ETS2; 1.61 fold enrichment (6-mer frequency, TF over GST control) in the assay with SPDEF; 1.44 fold enrichment (6-mer frequency, TF over GST control) with ETV7; 2.04 fold enrichment (6-mer frequency, TF over GST control) with ELF5; 1.55 fold enrichment (6-mer frequency, TF over GST control) with ETV3; 1.51 fold enrichment (6-mer frequency, TF over GST control) in the assay with ETV6.
